Data on 17 molecules can be found in PubChem BioAssay (NCATS).

Molecules are shown by their SMILES. Results filed as inconclusive are left out. Values without a mark were called inactive. The source made the active and inactive calls. Calls come from the whole dose curve; as a rule, active = well fitted curve in the direction sought with a large enough effect; inconclusive = small, poorly fitted or top-dose-only effect, or another doubt; inactive = no such curve, though single readings can be large; an effect the other way counts as inactive or inconclusive.

The test system of test [1] is HaCat. The test is described as follows: Cytotoxic Profiling of Annotated Libraries Using Quantitative High-Throughput Screening (AID 1296008). For max response: % is set by controls: 0 for no effect and ±100 for the full control effect. Note: nearly all actives have a fitted effect of over 60% in size. The note with it: Five cell lines viability, CellTiter-Glo ATP luminescence, 48-72 h; max response: active compounds read low. Summed up: (§1)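 Cells exposed to compounds for 48 or 72 hr at 37 degrees Celsius. Viability read as ATP-coupled luminescence with CellTiter-Glo after 10 min at room temperature.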

Another test relates to NIH3T3. The description is as above. The note with it: Five cell lines viability, CellTiter-Glo ATP luminescence, 48-72 h; max response: active compounds read low. The procedure, abridged: as §1
A general note: Cellular ATP, detected with luciferase, serves as a proxy for viable cell number.

Another test relates to C33A. The test is described as follows: Primary qHTS to identify gynecologic anti-cancer compounds using libraries of approved drugs and bioactive compounds (AID 1345084). Note: nearly all actives have a fitted effect of over 55% in size. The note with it: Gynecologic cancer cell panel viability, ATPlite luminescence, 48 h; series mostly up to 57.5 µM. The procedure, abridged: (§2)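 Cytotoxicity screen measuring ATP content by luciferase luminescence. Each compound is applied at five concentrations for 48 h at 37 C with 5% CO2.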

In the next test the test system is CAOV3. The description is as above. The note with it: Gynecologic cancer cell panel viability, ATPlite luminescence, 48 h; series mostly up to 57.5 µM. The procedure, abridged: as §2
The next test relates to CASKI. The test is described as above. To be noted: Gynecologic cancer cell panel viability, ATPlite luminescence, 48 h; series mostly up to 57.5 µM. Summed up:
as §2

Another test has as its system Es-2. The description is as above. To be noted: Gynecologic cancer cell panel viability, ATPlite luminescence, 48 h; series mostly up to 57.5 µM. Summed up: as §2
A further test concerns HeLa. The test is described as above. The note with it: Gynecologic cancer cell panel viability, ATPlite luminescence, 48 h; series mostly up to 57.5 µM. Summed up: as §2
Test [2] relates to Hek293T. Described as above. To be noted: Gynecologic cancer cell panel viability, ATPlite luminescence, 48 h, control line for the selectivity index; series mostly up to 57.5 µM. Summed up: as §2
Another test has as its system JEG-3. The test is described as above. To be noted: Gynecologic cancer cell panel viability, ATPlite luminescence, 48 h; series mostly up to 57.5 µM. Summed up:
as §2

The next test deals with OV90. The test is described as above. To be noted: Gynecologic cancer cell panel viability, ATPlite luminescence, 48 h; series mostly up to 57.5 µM. The procedure, abridged: as §2
In the next test the test system is PA-1. The test is described as above. The note with it: Gynecologic cancer cell panel viability, ATPlite luminescence, 48 h; series mostly up to 57.5 µM. Summed up:
as §2

The test system of test [3] is HACAT. The test is described as follows: qHTS assay to identify novel small-molecules to repurpose for Merkel cell carcinoma treatment (AID 1296009). Note: nearly all actives have a fitted effect of over 60% in size. To be noted: MCC and control cell lines, CellTiter-Glo viability, 72 h; at 44.8 µM (top of the series) unless noted. The procedure, abridged: (§3)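 CellTiter-Glo luminescence after 72 hr compound exposure at 37 degree celsius gave cell viability. Libraries NPC and MIPE were run as 8- and 11-point dose responses; RLUs normalized to DMSO (negative) and no-cell (cytotoxicity) controls.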
For orientation: Quantitative high-throughput screening tests each substance at several concentrations.

In the next test the test system is KB-3-1. The test can be described thus: Cytotoxic Profiling of Annotated Libraries Using Quantitative High-Throughput Screening (AID 1296008). For max response: % is set by controls: 0 for no effect and ±100 for the full control effect. Note: nearly all actives have a fitted effect of over 60% in size. To be noted: Five cell lines viability, CellTiter-Glo ATP luminescence, 48-72 h; max response: active compounds read low. The procedure, abridged: as §1
For test [4], the system named is HEK293T. The test is described as follows: qHTS assay to identify novel small-molecules to repurpose for Merkel cell carcinoma treatment (AID 1296009). Note: nearly all actives have a fitted effect of over 60% in size. The note with it: MCC and control cell lines, CellTiter-Glo viability, 72 h. The procedure, abridged: as §3
Potency is the fitted concentration of half-maximal effect.

On to `C#CCNCc1cc2cc(OCc3ccccc3)ccc2[nH]1`, for which the max response in the test on HaCat [1] was -12.3%; with NIH3T3 it was -24.7%. In addition, the Potency entry in the test with C33A, in the test on CAOV3, in the test on CASKI, in the test on Es-2, in the test with HeLa and with Hek293T [2] was “inactive” in each case. The Potency result in the test on JEG-3, in the test with OV90 and in the test with PA-1 was “inactive” in each case.
For the molecule `CC(C)c1ccc(-c2cc(=O)c3ccccc3o2)cc1`, the max response with HaCat [1] was -4.45%; with NIH3T3 it was -24.9%. For the same molecule, the values for the Potency in the test on C33A and with JEG-3 were 11.2 µM (active) and 8.91 µM (active), respectively. The Potency entry with CASKI was “inactive”.
On to `C=CC(=O)N1CCC(Oc2cc3c(Nc4ccc(Cl)c(Cl)c4F)ncnc3cc2OC)CC1`, for which the max response in the test with HaCat [1] was -116%. In addition, the Potency in the test on NIH3T3 was 14.6 µM (active); in the test on CASKI, 22.4 µM (active). Besides, the Potency entry in the test with C33A, in the test with Es-2 and in the test with JEG-3 was “inactive” throughout.
In the case of `O=C(CCl)Nc1cccc(NC2=NS(=O)(=O)c3ccccc32)c1`, the molecule was called inactive in the test on HaCat [1] and in the test with HACAT [3]. Besides, the Potency result in the test on Es-2, in the test on JEG-3 and with OV90 was “inactive” in each case.
For `C=C1C(=O)OC2CC(C)=C(C(C)CCCOC(C)=O)C(OC(=O)CC(C)CC)C12` (centres undefined), the values for the max response in the test with HaCat [1] and with NIH3T3 were -2.4% and -17.5%, respectively. The Potency entry with C33A, with CAOV3, in the test on CASKI, in the test with HeLa and in the test with OV90 was “inactive” throughout.
With `Cc1ccc(F)cc1S(=O)(=O)N[C@@H]1CCN(Cc2ccc(OC(C)C)cc2)C1`, the max response was -5.2% in the test on HaCat [1] and -14.7% in the test on NIH3T3. Besides, the Potency result in the test with C33A, in the test with CAOV3, in the test with CASKI, in the test on Es-2, with HeLa and in the test with Hek293T [2] was “inactive” throughout. The Potency entry in the test on JEG-3, with OV90 and with PA-1 was “inactive” throughout.
As for `Cc1ccc(S(=O)(=O)N2CCC[C@H]2c2ccc(F)cc2)cc1`, the max response with KB-3-1 is -12.3%; in the test with NIH3T3 it was -13.3%. Moreover, the Potency result with C33A, in the test on CAOV3, in the test with CASKI, in the test with Es-2, in the test on HeLa and in the test on Hek293T [2] was “inactive” throughout. For the same molecule, the Potency entry in the test on JEG-3 and with PA-1 was “inactive” each time.
Regarding `C=C[C@@]1(C)CCC2C(=CCC3[C@]2(C)CCC[C@@]3(C)C(=O)O)C1` (some centres undefined), the values for the max response with KB-3-1 and in the test on NIH3T3 were -10.5% and -28.5%, respectively. Besides, the Potency entry with C33A, in the test on CAOV3, with Es-2, in the test on HeLa, in the test with Hek293T [2] and in the test on JEG-3 was “inactive” throughout. Further, the Potency result with OV90 is “inactive”.
Consider `C[C@H](Oc1cc(-n2cnc3ccc(CN4CCN(C)CC4)cc32)sc1C(N)=O)c1ccccc1C(F)(F)F`, for which the Potency in the test on KB-3-1 is 1.03 µM (active); in the test with NIH3T3 it was 18.4 µM (active); in the test on HEK293T [4], 1.3 µM (active); with C33A, 15.8 µM (active); in the test on Es-2, 11.2 µM (active); in the test with HeLa, 5.01 µM (active). The Potency in the test on JEG-3 was 3.16 µM (active); in the test on PA-1, 11.2 µM (active). The Potency entry with CAOV3 and with OV90 was “inactive” each time.
Regarding `C=C1C(=O)O[C@@H]2C[C@]3(C)[C@@H](CCC(C)O)[C@@H]3C[C@H]12` (some centres undefined), the call in the test with KB-3-1 was inactive. In addition, the max response with NIH3T3 is -15.1%. Further, the Potency result in the test with C33A, in the test with CAOV3, in the test on CASKI, in the test with Es-2, with HeLa and in the test on Hek293T [2] was “inactive” each time. The Potency entry with JEG-3, with OV90 and with PA-1 was “inactive” throughout.
With `CN(C)CCOc1ccccc1Cc1ccccc1` (tested in a mixture with another compound), the max response with KB-3-1 was 0.128%.
Turning to `Cc1cc(-n2c(=O)[nH]c(=O)n(C)c2=O)ccc1Oc1ccc(S(=O)(=O)C(F)(F)F)cc1`, the max response with KB-3-1 was 28.3%.
Consider `CCC/C=C/c1cc2c(C=O)c(O)c(CC=C(C)C)cc2o1`, for which the max response with KB-3-1 was 3.3%; in the test with NIH3T3, -11.8%. Further, the Potency result with C33A, in the test on CAOV3, in the test with CASKI, in the test with Es-2, in the test with HeLa and in the test with Hek293T [2] was “inactive” throughout. Further, the Potency entry in the test on JEG-3, in the test on OV90 and with PA-1 was “inactive” throughout.
As for `COc1cc2ncnc(Oc3ccc(CC(=O)Nc4cnn(C(C)C)c4)cc3)c2cc1OC`, the max response in the test with KB-3-1 was 0.878%. Moreover, the Potency in the test with NIH3T3 is 23.1 µM (active). The Potency result in the test with C33A, in the test on Es-2, in the test with HeLa, with Hek293T [2], in the test with JEG-3 and with OV90 was “inactive” each time. Also, in the test on PA-1, the Potency entry was “inactive”.
For `C1CNCCN1`, the max response with KB-3-1 is -7.97%.
`CC1(C)C2CC[C@]3(C)[C@H](C(=O)C=C4[C@@H]5C[C@@](C)(C(=O)O)CC[C@]5(C)CC[C@]43C)[C@@]2(C)CC[C@@H]1O[C@H]1O[C@H](C(=O)O)[C@@H](O)[C@H](O)[C@H]1O[C@@H]1O[C@H](C(=O)O)[C@@H](O)[C@H](O)[C@H]1O` (some centres undefined): the max response in the test on KB-3-1 is -22.6%.
For the molecule `CC(=O)O[C@@H]1[C@@H](OC(C)=O)[C@H](C)O[C@@H](O[C@H]2[C@@H]3C=CO[C@@H](O[C@@H]4O[C@H](CO)[C@@H](O)[C@H](O)[C@H]4O)[C@@H]3[C@@]3(CO)O[C@@H]23)[C@@H]1OC(=O)/C=C/c1ccccc1`, the max response is 2.67% with KB-3-1 and -8.05% in the test on NIH3T3. The Potency result with C33A, in the test with CAOV3, in the test with CASKI, with Es-2, in the test on HeLa and in the test with Hek293T [2] was “inactive” throughout. In addition, the Potency result with JEG-3 and in the test on OV90 was “inactive” throughout.
